# Source: paper PMC10163288
# The list is a sample of the results. How many sequences the whole screen found active is unknown. Unmarked numbers belong to inactive results.
# B1: il2ra_site2_3nfp_sap_19_mot_HHH_b1_06699_000000048_0001_23_40_H_._ems_3hC_59_0001_0000100006_0000001_0_0001_af2pred_0001_af2pred (protein)
# chain: SSSSSDAAEEAEELAEEARHVEDPEERERILRKAAELAYRARDHEVFAEIHLVIEELERSSSSSS
# B2: il2ra_site1_3nfp_normal_mot_HHH_b2_08102_af2_000000255_0001_38_50_H_._HHH_b2_05157_0001_0000400017_0000001_0_af2pred_0001_af2pred (protein)
# chain: SSSSDHLAREYTEWAKRRIRELLERGDEEAARRLLEKAKRSLEIAGDEEAVEELEKLYEELSSSS
# B3: il2ra_site1_2b5i_normal_mot_HHH_b2_01040_af2_000000143_0001_42_56_H_._HHH_b1_04969_af2_0002_0000100009_0000001_0 (protein)
# chain: SSSSSDEAEEAAREALELLRELLRVDEEEIKELLEEAHEKLEKLNDEALLKRVERLLRLLSSSSS
# B4: il2ra_site1_3nfp_sap_13_mot_HHH_b1_04931_000000291_0001_38_56_H_._HHH_b2_07276_0001_0000200010_0000001_0_0001 (protein)
# chain: SSSSSDYEELERLFREIFELAKKGDHEEARRLIEELEELAHEANNEFMEQAVKQLKKTVNSSSSS
# B5: il2ra_site2_3nfp_normal_mot_HHH_b2_00232_000000252_0001_23_39_H_._HHH_b2_01857_0001_0000200024_0000001_0_1_af2pred_0001_af2pred (protein)
# chain: SSSSSDEEEEKVEELLEEAEHIEDEEELEDILALAFLIAFEAEDPELLRLVREVSAELLQSSSSS
# B6: il2ra_site2_2erj_sap_21_mot_39ed66e5fba071e4f274ea7f2cf018e6_0001_000000286_0001_17_31_H_._HHH_b1_00857_0001_0000200006_0000001_0_0001_af2pred_0001_af2pred (protein)
# chain: SSSSEEREKAKELAARALQLRERGNPEEAEELLREAEEIAREGGDEELLQLIQAALRLIELSSSS
# B7: il2ra_site1_3nfp_normal_mot_HHH_b1_02721_af2_000000134_0001_39_56_H_._HHH_b2_00677_af2_0001_0000100009_0000001_0 (protein)
# chain: SSSSSDTEEAFQLDRELLEALRKGDEELIEELLRELEELAKELNDELAERLVEQFKELLKSSSSS
# B8: il2ra_site2_2erj_sap_26_mot_HHH_b2_08005_af2_000000017_0001_39_52_H_._5f42aca8a0c299d7b7d7982f3e471efe_0001_0001_0000400050_0000001_0_0001 (protein)
# chain: SSSSDLEEEVERIEKEAEELYKNGNPEEALRLLSELFDELYQLGDHELAARVIKLVAELARSSSS
# B9: il2ra_site1_1z92_normal_mot_HHH_b1_04329_000000069_0001_1_19_H_._HHH_b2_03912_0001_0000100007_0000001_0_af2pred_0001_af2pred_1 (protein)
# chain: SSSSIELIRFADEVVLRLAEEYKLSDEDAQYLAEVAIELIRRGYSEEEIEEILQEEAEKLSSSSS
# B10: il2ra_site2_2erj_sap_19_mot_HHH_b2_00505_000000221_0001_1_17_H_._HHH_b1_08169_0001_0000200013_0000001_1_0001 (protein)
# chain: SSSSSEWLHRSYKLANELMHLLARGDEEEFERLVEEIEKFAEERDNKVLKEIVESLHRLFNSSSS
# B11: il2ra_site1_2b5i_normal_mot_HHH_b2_04910_000000118_0001_1_19_H_._HHH_b1_07294_af2_0001_0000100005_0000001_0_af2pred_dldesign_0_af2pred (protein)
# chain: SSSSSSKEALELFLKANEAYQAGNYEEAKKLLEEALEKAKAAGMTALVKMIESALESLSSSSSSS
# B12: il2ra_site1_3nfp_sap_20_mot_HHH_b2_00213_000000088_0001_1_18_H_._HEEHE_0331_af2_0001_0000400039_0000001_0_0001_af2pred_dldesign_0_af2pred (protein)
# chain: SSSSSLRKELERLLKKAYETGKKNDKEKLKKLLEEALKLAKENKAKLSVKFLERALKQLKSSSSS
# B13: il2ra_site1_1z92_normal_mot_HHH_b1_04604_af2_000000029_0001_42_56_H_._HHH_b2_07020_af2_0001_0000300012_0000001_0 (protein)
# chain: SSSSSSDVIELALRLARALRRGDEEEVQELLEELKRYAEERDNRAAREIAERIEKHLGSSSSSSS
# B14: il2ra_site1_1z92_sap_15_mot_e1ae4cb039f7b6770b9307eb87230ce5_0001_000000230_0001_37_51_H_._22eb9e4dad251339c268dc73c902281b_0001_0001_0000100004_0000001_0_0001_ … (protein)
# chain: SSSSSSERDARIVVELAVRAAGLSEEQQEELERLAKELLEEGYSFEEIARILDKLALELGSSSSS
# B15: il2ra_site2_2erj_sap_13_mot_HHH_b2_06689_af2_000000039_0001_18_34_H_._HHH_b1_05500_af2_0001_0000100002_0000001_0_0001 (protein)
# chain: SSSSSEELHRLYELAVELLRAVAEGDEELVREILEEVEELAERADSENVKELIENLHRLFNSSSS
# B16: il2ra_site1_2b5i_normal_mot_HHH_b1_02271_000000068_0001_1_16_H_._HHH_b2_05772_0001_0000400026_0000001_0_af2pred_dldesign_0_af2pred (protein)
# chain: SSSSSPELKRLVEEALRRAEAAKAAGRVREALEILNAAHKKADEADDEELSDELEAKAKELSSSS
# B17: il2ra_site1_1z92_sap_10_mot_d8cfa582855fb05d91e09f57594ab115_0001_1_000000067_0001_37_51_H_._HEEHE_2450_0001_0000100007_0000001_0_0001 (protein)
# chain: SSSSSEAERAFELIREIDEVIREGDEEEAKRLLEELRRLAEERNSPTMKRLLELLEEALEGSSSS
# B18: il2ra_site2_2erj_normal_mot_6bd1339e93f6fdda22195c76da45ec5d_0001_000000136_0001_37_51_H_._ems_3hC_696_0001_0000700021_0000001_0_af2pred_0001_af2pred (protein)
# chain: LEEDILRAFRIAVELLEKFRDDPEIERLVLEASLELTEAIEENDEEKIERVIEKIEEIKEEADSS
# Target: il2ra, P01589
# Assay: yeast display titration
# il2ra, P01589, sequence (P01589 whole entry): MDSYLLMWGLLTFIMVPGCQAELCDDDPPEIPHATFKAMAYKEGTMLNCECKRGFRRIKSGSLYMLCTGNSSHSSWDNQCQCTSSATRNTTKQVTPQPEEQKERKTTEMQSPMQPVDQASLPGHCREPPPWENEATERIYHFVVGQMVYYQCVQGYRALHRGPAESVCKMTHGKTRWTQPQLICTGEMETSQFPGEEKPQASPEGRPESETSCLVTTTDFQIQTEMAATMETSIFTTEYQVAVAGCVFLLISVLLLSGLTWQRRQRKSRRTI
row,Binder,apparent Kd
1,B1,no binding seen
2,B2,no binding seen
3,B3,no binding seen
4,B4,no binding seen
5,B5,no binding seen
6,B6,no binding seen
7,B7,> 0.802 µM
8,B8,no binding seen
9,B9,no binding seen
10,B10,no binding seen
11,B11,no binding seen
12,B12,> 1.47 µM
13,B13,no binding seen
14,B14,no binding seen
15,B15,no binding seen
16,B16,no binding seen
17,B17,no binding seen
18,B18,no binding seen
